Laboratory results from PubChem BioAssay (NCI).
This is part of a sample that, as a whole, favours compounds with a hit. Of some 83,000 tested, about 20% had one in any assay.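 Results are percent growth after 48 hours of single-concentration exposure. 100 means growth as in untreated cells, lower positive values show inhibition; negative values down to -100 show cell death.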 A number with no mark means an inactive call. The source made the active and inactive calls. Rule for the calls: active = growth percent below 10; inactive = the rest.

What follows are compounds tested on NCI-H460 lung (assay: NCI-60 one-dose screen, 48 h (100 = growth as untreated, 0 = no growth, -100 = all killed)). Settings: 10 µM.
In the case of CN1CCN(c2ccc(C(=O)/C=C/c3cc(C(F)(F)F)ccc3Cl)cc2)CC1, the growth was -46.6% (active).
For CCOc1ccc(/C=N/NC(=O)Cn2nc(Cc3ccccc3)c3onc(C)c3c2=O)cc1, the growth was 16.7%.
For O=C(NO)c1ccc(-c2nc3ccc4[nH]ncc4c3c3c2CCCC3)cc1, the growth was -43.4% (active).
Work on COc1ccc(-c2ccc(/C=N/NC(=O)c3[nH]c4ccc(Br)cc4c3-c3ccccc3)o2)cc1 yielded a growth of 16.8%.
With CCOC(=O)C1=C(N)N(c2ccc(C)cc2)C2=C(C(=O)CC(C)(C)C2)C1c1ccccc1OC (stereo not given) the growth was 111%.
N#C/C(=C\c1ccc(N(c2ccccc2)c2ccccc2)cc1)C(N)=O was tested, and the growth was 5.51% (active).
With NC1=NC(c2ccccc2Cl)N=C(Nc2nn[nH]n2)N1 (stereo not given) the growth was 108%.
O=C(N/N=C/c1ccc(-c2cccc([N+](=O)[O-])c2)o1)c1[nH]c2ccc(Br)cc2c1-c1ccccc1 was tested, and the growth was 9.61% (active).

What follows are compounds tested on HOP-92 NSCLC in the same assay as above. Settings: 10 µM.
In the case of CNC(=O)c1cccc(N2CCc3c2ccc(NC(=O)Nc2ccc(N4CCN(C)CC4)c(C(F)(F)F)c2)c3F)c1, the growth was -83% (active).
With CC(=O)Nc1ccc(-n2cnc3cc(-c4ccc(O)cc4)ccc32)cc1C the growth was 67.2%.
With CN(C)c1nc(NCCNS(=O)(=O)c2ccc(C(=O)/C=C/c3ccccc3)cc2)nc(Nc2ccc(F)cc2)n1 the growth was -12.1% (active).
O=C1CCC(N2Cc3c(C#CCCCNC(=O)c4ccc(NC(=O)[C@@H]5NC6(CCCCC6)[C@@]6(C(=O)Nc7cc(Cl)ccc76)[C@H]5c5cccc(Cl)c5F)cc4)cccc3C2=O)C(=O)N1 (stereo not given in full) gave a growth of 39.3%.
For COc1cc(C2CC(c3ccccc3)=Nc3c(N)nc(N)nc3N2)ccc1Oc1nc(Nc2ccc(F)cc2)nc(N(C)C)n1 (stereo not given), the growth was 16.3%.
In the case of CCOC(=O)C1=C(N)N(c2ccc(Cl)cc2)C2=C(C(=O)CC(C)(C)C2)C1c1ccc(N2CCOCC2)cc1 (stereo not given), the growth was 92.9%.
Compound O=C(c1ccc(Cl)cc1)C1[C@H](c2ccccc2Br)[C@@H](c2ccccc2)NC12C(=O)Nc1ccc(Cl)cc12 (stereo not given in full) has a growth of 23%.
In the case of Nc1nc(Nc2ccc(Cl)cc2)nn1Cc1cccc(Br)c1, the growth was -9.09% (active).
O=S(=O)(Nc1ncccn1)c1ccc(-n2c(-c3ccccc3)nc(-c3ccccc3)c2-c2ccccc2)cc1 was tested, and the growth was 109%.
For CN1CCc2c(sc3ncnc(N/N=C/c4cn(-c5ccccc5)nc4-c4ccc(Cl)cc4)c23)C1, the growth was 45.7%.
Work on Nc1nnc(-c2c[nH]c3ncccc23)c(-c2c[nH]c3ccc(Br)cc23)n1 yielded a growth of 54.8%.
Cc1cc(=O)oc2cc(OCCCCOc3ccc(/C=C/C(=O)Nc4ccccc4[N+](=O)[O-])cc3)ccc12 gave a growth of 130%.
For COc1ccc(-c2nc(S(=O)(=O)c3ccc(C)cc3)c(S(C)(=O)=O)o2)cc1, the growth was -75% (active).
CN1CCN(Cc2ccc(C(=O)Nc3cccc(Nc4ccc5c(O)cccc5n4)c3)cc2C(F)(F)F)CC1 was tested, and the growth was -37.3% (active).
For O=C1NC(=NC23CC4CC(CC(C4)C2)C3)N/C1=C\c1ccc2ncccc2n1, the growth was -14.6% (active).
COc1csc(/C=N/NC(=O)c2[nH]c3ccc(Br)cc3c2-c2ccccc2)c1 showed a growth of 49.2%.
O=C(Cn1nc(-c2ccccc2)ccc1=O)NNC(=S)NC1CCCCC1 was tested, and the growth was 116%.
In the case of NS(=O)(=O)c1ccc(NC(=O)CSc2ccc(-c3ccccc3)nn2)c(Br)c1, the growth was -20.3% (active).
O=c1c2ccccc2nc(COc2ccccc2)n1/N=C/c1ccc(F)cc1 showed a growth of 100%.
With O=C(Nc1ccc(Cl)c([N+](=O)[O-])c1)Nc1ccc(Cl)c([N+](=O)[O-])c1 the growth was -34.2% (active).
O=C(Nc1ccc(OCc2ccccc2)cc1)Nc1ccc(Cl)c(C(F)(F)F)c1 was tested, and the growth was -38.7% (active).
COc1ccc2nc(Cl)c(-c3cc(-c4ccccc4)nc(N)n3)cc2c1 gave a growth of 48.5%.
For CN1CCN(c2ccc(Nc3nc(NCCCNC(=O)c4ccccc4)c4sccc4n3)cc2)CC1, the growth was 69.3%.
Work on O=C1Nc2ccc(F)cc2/C1=C/c1cccc(OCc2ccccc2)c1 yielded a growth of 18.8%.
For Cc1noc2c(Cc3ccc([N+](=O)[O-])cc3)nn(CC(=O)N/N=C/c3ccc(Cl)cc3)c(=O)c12, the growth was -20.2% (active).
O=c1[nH]c2ccc(Cl)cc2cc1CSc1ccc(Nc2nccc(-c3ccc(Cl)cc3)n2)cc1 gave a growth of 82.1%.
For O=S(=O)(Nc1ncccn1)c1ccc(-n2c(-c3ccc(Br)cc3)nc(-c3ccccc3)c2-c2ccccc2)cc1, the growth was 11.4%.
